Inconclusive results are not listed. Activity calls are given as the source filed them. Unless noted, calls follow the shape of the full dose curve.
Tests used:
[1] = Nuclear factor erythroid 2-related factor 2/antioxidant responsive element (Nrf2/ARE) small molecule agonists: qHTS cell viability counter screen in human keratinocytes (AID 1919968; active = well fitted curve in the direction sought with a large enough effect in the repeat runs; an effect the other way counts as inactive or inconclusive; also: nearly all actives have a fitted effect of over 55% in size)
How it was run: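 Viability counter-screen: KeratinoSens reporter cells, DMSO-delivered compounds, 23 h at 37 C, CellTiter-Fluor fluorescence.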

[2] = Nuclear factor erythroid 2-related factor 2/antioxidant responsive element (Nrf2/ARE) small molecule agonists: luciferase reporter gene qHTS assay in human keratinocytes (AID 1919969); also: nearly all actives have a fitted effect of over 35% in size
[3] = molecular target: Gonadotropin-releasing hormone receptor (Homo sapiens) (UniProt P30968); test: Human gonadotropin-releasing hormone receptor (GnRHR) small molecule agonists, calcium flux assay in GnRHR-HEK293 cells (AID 1920063); also: nearly all actives have a fitted effect of over 35% in size
Sequence of Gonadotropin-releasing hormone receptor (Homo sapiens) (P30968 whole entry, looked up): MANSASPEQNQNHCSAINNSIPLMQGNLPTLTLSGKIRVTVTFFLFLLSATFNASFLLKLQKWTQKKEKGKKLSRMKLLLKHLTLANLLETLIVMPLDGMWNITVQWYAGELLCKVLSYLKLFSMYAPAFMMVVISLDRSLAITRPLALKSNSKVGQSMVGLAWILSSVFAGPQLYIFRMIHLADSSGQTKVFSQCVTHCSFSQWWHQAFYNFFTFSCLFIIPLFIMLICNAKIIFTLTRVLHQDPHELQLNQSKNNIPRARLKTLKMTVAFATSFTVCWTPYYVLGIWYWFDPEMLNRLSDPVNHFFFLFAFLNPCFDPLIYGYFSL
How it was run: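 Tox21-format agonist screen using human GnRHR-expressing HEK293 cells and a fluorescent calcium dye; kinetic 3-min fluorescence reading after compound addition, 15-point concentration series run in triplicate.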

[4] = molecular target: KiSS-1 receptor (Homo sapiens) (UniProt Q969F8); test: Human kisspeptin (KISS1R) small molecule agonists, calcium flux assay in KISS1R-HEK293 cells (AID 1920064; active = well fitted curve in the direction sought with a large enough effect in the repeat runs; an effect the other way counts as inactive or inconclusive)
Sequence of KiSS-1 receptor (Homo sapiens) (Q969F8 whole entry, looked up): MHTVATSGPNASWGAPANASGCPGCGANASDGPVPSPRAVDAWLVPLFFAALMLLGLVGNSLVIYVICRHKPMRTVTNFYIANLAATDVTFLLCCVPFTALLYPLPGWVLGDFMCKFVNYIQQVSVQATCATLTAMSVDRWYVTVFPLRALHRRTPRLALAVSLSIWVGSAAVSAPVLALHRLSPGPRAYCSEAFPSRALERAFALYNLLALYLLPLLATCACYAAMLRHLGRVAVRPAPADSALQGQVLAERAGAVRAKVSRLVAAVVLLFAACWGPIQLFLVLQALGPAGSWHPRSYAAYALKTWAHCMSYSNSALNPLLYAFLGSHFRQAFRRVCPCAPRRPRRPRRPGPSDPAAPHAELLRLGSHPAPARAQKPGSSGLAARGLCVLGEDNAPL
How it was run: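 Intracellular calcium mobilization in KISS1R-HEK293 cells was recorded by fluorescence (Ex/Em 480/540) for 3 min following compound addition to cells pre-loaded 1 h with calcium dye.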

[5] = G protein-coupled receptor (GPCR) small molecule agonists, calcium flux assay: HEK293 wild type cell line counter screen (AID 1920065)
How it was run: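 In this agonist-mode screen, ATP is the positive control and DMSO the vehicle. Cells grow 18 h before a 1 h dye incubation at 37 C; signal is taken at Ex/Em 480/540 over 3 min.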

[6] = p53 small molecule agonists, cell-based qHTS assay with human liver microsomes (AID 1963577)
How it was run: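 Cells carrying a p53-responsive bla reporter were rested 5 h (37 C, 5% CO2) before compound transfer. Human liver microsomes plus NADPH, 0.5 mg/mL final apiece, supplied metabolism during the 16 h 37 C exposure.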

[7] = p53 small molecule agonists, cell-based qHTS assay with rat liver microsomes (AID 1963578)
How it was run: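 Fluorescence from a beta-lactamase reporter under a p53 response element was measured after cells had been incubated 16 h at 37 C with test compound and rat liver microsomes plus NADPH (0.5 mg/mL final each).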

[8] = p53 small molecule agonists, cell-based qHTS assay with human liver microsomes: qHTS cell viability counter screen (AID 1963579); also: nearly all actives have a fitted effect of over 45% in size
How it was run: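 Seed p53RE-bla cells at 4,000 per well; incubate 5 h at 37 C; add compound, human liver microsomes and NADPH; incubate 16 h at 37 C; add CellTiter-Glo; after 30 min at room temperature, read luminescence.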

[9] = p53 small molecule agonists, cell-based qHTS assay with rat liver microsomes: qHTS cell viability counter screen (AID 1963580); also: nearly all actives have a fitted effect of over 45% in size
How it was run: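 In HCT-116 cells carrying a p53 response element-bla reporter, compounds were metabolically activated in situ by rat liver microsomes with NADPH over 16 h. Cell ATP content then served as the cytotoxicity measure.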

[10] = p53 small molecule agonists, cell-based qHTS assay: qHTS cell viability counter screen (AID 1963581); also: nearly all actives have a fitted effect of over 45% in size
How it was run: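 Compounds are pinned onto HCT-116 p53RE-bla cells and left 16 h at 37 C. Following the reporter FRET read, ATP is quantified by CellTiter-Glo luminescence after 30 min at room temperature.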

[11] = p53 small molecule agonists, cell-based qHTS assay (AID 1963582; active = well fitted activation curve with a large enough effect in the signal ratio in the repeat runs, not every such curve was filed as active; the % refers to the signal ratio)
How it was run: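 Agonist activity was scored from beta-lactamase FRET fluorescence in p53RE-bla cells treated 16 h at 37 C with compounds in DMSO, substrate incubation being 2 h at room temperature.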

[12] = molecular target: 5-hydroxytryptamine receptor 2A (Homo sapiens) (UniProt P28223); test: 5-hydroxytryptamine receptor 2A (HTR2A) small molecule antagonists, cell-based qHTS assay (AID 1963586); also: nearly all actives have a fitted effect of over 45% in size
Sequence of 5-hydroxytryptamine receptor 2A (Homo sapiens) (P28223 whole entry, looked up): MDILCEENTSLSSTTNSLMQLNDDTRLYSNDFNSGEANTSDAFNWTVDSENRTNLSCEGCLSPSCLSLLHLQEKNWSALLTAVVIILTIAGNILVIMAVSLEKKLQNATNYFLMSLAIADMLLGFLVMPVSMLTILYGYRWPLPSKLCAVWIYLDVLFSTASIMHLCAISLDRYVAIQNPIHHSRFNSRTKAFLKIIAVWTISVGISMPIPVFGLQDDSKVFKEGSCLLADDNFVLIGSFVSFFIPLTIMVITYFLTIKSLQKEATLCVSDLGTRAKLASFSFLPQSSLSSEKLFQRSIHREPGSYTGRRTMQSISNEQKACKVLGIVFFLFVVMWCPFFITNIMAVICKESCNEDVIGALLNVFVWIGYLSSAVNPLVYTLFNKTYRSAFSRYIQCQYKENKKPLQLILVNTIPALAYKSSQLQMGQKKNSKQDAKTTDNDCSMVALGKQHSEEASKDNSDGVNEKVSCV
How it was run: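 Antagonist-mode intracellular calcium assay: DOI (4 nM) added after 5 min compound pre-incubation at room temperature to dye-loaded HTR2A-CHO cells. Fluorescence followed for 3 min, sampled every second.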

[13] = molecular target: 5-hydroxytryptamine receptor 2A (Homo sapiens) (UniProt P28223); test: 5-hydroxytryptamine receptor 2A (HTR2A) small molecule agonists, cell-based qHTS assay (AID 1963587); also: nearly all actives have a fitted effect of over 30% in size
How it was run: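 HTR2A-CHO cells, plated 18 h at 37 C/5% CO2, dye-loaded 1 h at 37 C; compounds in DMSO added by pin tool (agonist mode). Intracellular calcium flux read as kinetic fluorescence on FDSS over 2 min at 1 s intervals.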

[14] = molecular target: Muscarinic acetylcholine receptor M1 (Homo sapiens) (UniProt P11229); test: Cholinergic receptor muscarinic 1 (CHRM1) small molecule antagonists, cell-based qHTS assay (AID 1963588); also: nearly all actives have a fitted effect of over 40% in size
Sequence of Muscarinic acetylcholine receptor M1 (Homo sapiens) (P11229 whole entry, looked up): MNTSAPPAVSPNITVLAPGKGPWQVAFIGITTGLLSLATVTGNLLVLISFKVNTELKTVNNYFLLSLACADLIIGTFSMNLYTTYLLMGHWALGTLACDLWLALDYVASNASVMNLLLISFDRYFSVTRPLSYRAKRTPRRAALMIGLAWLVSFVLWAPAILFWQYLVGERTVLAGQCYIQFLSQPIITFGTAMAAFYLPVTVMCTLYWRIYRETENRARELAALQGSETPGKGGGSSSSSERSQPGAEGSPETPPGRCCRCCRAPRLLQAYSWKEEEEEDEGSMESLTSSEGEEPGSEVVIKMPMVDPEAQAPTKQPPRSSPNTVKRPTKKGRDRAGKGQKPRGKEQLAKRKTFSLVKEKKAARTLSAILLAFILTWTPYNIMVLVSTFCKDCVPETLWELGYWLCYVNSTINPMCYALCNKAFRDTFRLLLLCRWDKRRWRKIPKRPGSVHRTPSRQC
How it was run: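 CHRM1-CHO calcium-flux assay, antagonist mode. Cells were seeded 18 h, dye-loaded 1 h at 37 C and given compound for 5 min at RT, then acetylcholine was added at 50nM. FDSS fluorescence was read 3 min; 15 concentrations, three runs.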

[15] = cAMP Responsive Elements (CRE) small molecule agonists, cell-based qHTS assay (AID 1963590)
How it was run: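 FRET-based beta-lactamase readout (LiveBLAzer B/G, 2 h RT) quantified CRE activation in HEK 293T CRE-bla cells after 3 h treatment with DMSO-dissolved compounds.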

[16] = cAMP Responsive Elements (CRE) small molecule antagonists, cell-based qHTS assay (AID 1963591; active = well fitted inhibition curve with a large enough effect in the signal ratio in the repeat runs, not every such curve was filed as active; the % refers to the signal ratio)
How it was run: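 qHTS in CRE-bla HEK 293T cells: compound in DMSO, then 0.25 uM NKH477 (final), 3 h at 37 °C/5% CO2; beta-lactamase FRET read-out after 2 h substrate incubation.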

[17] = molecular target: Beta-2 adrenergic receptor (Homo sapiens) (UniProt P07550); test: Adrenergic beta2 receptor (ADRB2) small molecule antagonists, cell-based qHTS assay (AID 1963592); also: series mostly up to about 92 µM; nearly all actives have a fitted effect of over 50% in size
Sequence of Beta-2 adrenergic receptor (Homo sapiens) (P07550 whole entry, looked up): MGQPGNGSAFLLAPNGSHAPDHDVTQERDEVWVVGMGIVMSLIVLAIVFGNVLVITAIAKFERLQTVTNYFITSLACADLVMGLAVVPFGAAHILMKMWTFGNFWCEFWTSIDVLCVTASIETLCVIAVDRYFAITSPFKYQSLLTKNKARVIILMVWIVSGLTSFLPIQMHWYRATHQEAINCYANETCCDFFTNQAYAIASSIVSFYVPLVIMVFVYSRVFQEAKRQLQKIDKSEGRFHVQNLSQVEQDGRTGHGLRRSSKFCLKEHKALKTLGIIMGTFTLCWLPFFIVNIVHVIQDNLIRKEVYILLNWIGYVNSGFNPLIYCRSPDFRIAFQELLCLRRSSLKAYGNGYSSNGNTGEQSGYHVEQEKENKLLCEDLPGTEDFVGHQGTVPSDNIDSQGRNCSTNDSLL
How it was run: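 Cells (CHO, stable ADRB2 overexpression) incubated 18-20hr at 37C; compounds added from DMSO; agonist mix (1nM isoproterenol, 100uM IBMX, 25uM Ro-20-1724) added; 0.5hr RT; d2-cAMP and anti-cAMP-cryptate added; 1hr RT; 665/615 nm read.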

[18] = molecular target: D(2) dopamine receptor (Homo sapiens) (UniProt P14416); test: Dopamine D2 receptor (DRD2) small molecule agonists, cell-based qHTS assay (AID 1963594); also: nearly all actives have a fitted effect of over 35% in size
Sequence of D(2) dopamine receptor (Homo sapiens) (P14416 whole entry, looked up): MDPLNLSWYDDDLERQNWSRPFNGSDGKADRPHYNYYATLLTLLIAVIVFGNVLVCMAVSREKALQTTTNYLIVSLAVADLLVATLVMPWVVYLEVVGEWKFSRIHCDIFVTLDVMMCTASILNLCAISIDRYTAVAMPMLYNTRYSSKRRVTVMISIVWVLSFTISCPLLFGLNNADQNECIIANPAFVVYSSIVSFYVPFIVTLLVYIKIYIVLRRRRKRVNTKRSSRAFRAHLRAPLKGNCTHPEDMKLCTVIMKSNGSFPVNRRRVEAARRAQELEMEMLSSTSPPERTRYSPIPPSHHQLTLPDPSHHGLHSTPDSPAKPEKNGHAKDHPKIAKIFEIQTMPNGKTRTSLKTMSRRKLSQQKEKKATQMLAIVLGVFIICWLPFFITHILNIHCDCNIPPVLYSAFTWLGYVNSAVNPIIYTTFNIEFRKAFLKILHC
How it was run: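 HEK293 cells stably expressing DRD2 were cultured 24 h at 37 C, then given Ro20-1724 (0.1 mM final) and compounds for 10 min at room temperature. NKH477 (200nM) was then added for 30 min. cAMP was read by HTRF.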

[19] = molecular target: D(2) dopamine receptor (Homo sapiens) (UniProt P14416); test: Dopamine D2 receptor (DRD2) small molecule antagonists, cell-based qHTS assay (AID 1963595; active = well fitted inhibition curve with a large enough effect in the signal ratio in the repeat runs, with a control signal flat; the % refers to the signal ratio)
How it was run: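 HEK293 cells stably expressing DRD2 were preincubated with 0.1 mM Ro20-1724, then with compound for 10 min at room temperature. Cells were stimulated with 200 nM NKH477 plus 12 nM quinpirole for 30 min, and cAMP was read by HTRF.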

[20] = molecular target: Muscarinic acetylcholine receptor M1 (Homo sapiens) (UniProt P11229); test: Cholinergic receptor muscarinic 1 (CHRM1) small molecule agonists, cell-based qHTS assay (AID 1963589); also: nearly all actives have a fitted effect of over 35% in size
How it was run: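 Stable CHRM1-CHO cells (human receptor) were incubated 18 h, dye-loaded for 1 h at 37 C and exposed to test compounds for agonist activity, with calcium-dependent fluorescence followed kinetically.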

Measured: Potency

N[C@@H](Cc1cc(I)c(Oc2cc(I)c(O)c(I)c2)c(I)c1)C(=O)O
not listed: [20]
inactive: all other assays above

CCCCCCCCO
not listed: [20]
inactive: all other assays above

COC(C)COC(C)COC(C)CO (stereo unspecified)
not listed: [20]
inactive: all other assays above

Cc1ccncc1
not listed: [18]
inactive: all other assays above

Reference: PubChem BioAssay (Tox21)
